A3G deaminase: inhibitors of human APOBEC3G DNA deaminase; Q9HC16; recombinant A3G, ssDNA deamination FAM/TAMRA fluorescence; inhibition, % at 20 µM; 330,000 compounds, 0.28% hits;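 active means inhibition of at least 40% at 20 µM, with no more than 30% in the related APOBEC3A deaminase screen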
Target sequence (Q9HC16 whole entry, looked up): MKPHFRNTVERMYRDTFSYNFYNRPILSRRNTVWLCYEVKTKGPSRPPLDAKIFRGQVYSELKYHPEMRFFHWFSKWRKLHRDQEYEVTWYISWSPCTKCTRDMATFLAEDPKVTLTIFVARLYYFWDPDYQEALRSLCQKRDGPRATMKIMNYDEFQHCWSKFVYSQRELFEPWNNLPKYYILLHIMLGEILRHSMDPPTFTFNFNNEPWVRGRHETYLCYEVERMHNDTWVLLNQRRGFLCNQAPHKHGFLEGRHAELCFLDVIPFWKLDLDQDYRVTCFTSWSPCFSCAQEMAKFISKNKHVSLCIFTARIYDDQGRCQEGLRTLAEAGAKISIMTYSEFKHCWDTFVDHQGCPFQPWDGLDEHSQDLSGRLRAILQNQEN
A3A deaminase: blocks human APOBEC3A ssDNA deamination; inhibition, % at 20 µM; 330,000 compounds, 0.41% hits; recombinant A3A, FAM/TAMRA ssDNA deamination fluorescence; AID 493011;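 active means at least 40% inhibition at 20 µM here, with at most 30% in a related deaminase screen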
Target sequence (P31941 whole entry, looked up): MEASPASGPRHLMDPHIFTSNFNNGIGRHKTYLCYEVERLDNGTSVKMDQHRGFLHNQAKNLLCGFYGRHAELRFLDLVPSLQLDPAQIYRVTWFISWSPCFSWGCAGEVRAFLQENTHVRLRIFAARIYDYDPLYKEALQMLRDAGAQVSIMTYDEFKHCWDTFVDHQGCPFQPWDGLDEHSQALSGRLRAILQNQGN
NTR1 ag: activates human neurotensin receptor 1; P30989; NTR1-U2OS beta-arrestin-GFP spot imaging, agonist mode; activation, % at 20 µM; 330,000 compounds, 0.17% hits; AID 493036;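 active means activation at or above 40% of the spot to cytoplasm intensity ratio, with at least 20 cells analyzed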
AHR activator: activators of human aryl hydrocarbon receptor; AHR-responsive luciferase reporter cells, luminescence; activation, % at 5 µM; P35869; 320,000 compounds, 2.5% hits; in the data active means activation above about 47%
Of the large screens only hits and unclear results are named; the others gave an inactive call. In the library only some 3.2% were active in any assay of this set; here they are far more common.

Cn1c(NC(=O)c2ccco2)cc(=O)n(C)c1=O	none
COc1ccc(/C=N/NC(=O)c2ccoc2C)cc1CN1CCN(c2ccc(F)cc2)CC1	AHR activator 73
COc1ccc(NC(=O)Nc2cc(C)ccc2F)cc1OC	AHR activator 52
Cc1ccc(N=C2SC(C(=O)O)CC(=O)N2C)cc1C (stereo not drawn)	none
O=C(Nc1ccccc1Oc1ccccc1)c1cccc([N+](=O)[O-])c1	AHR activator 77
COc1cc(OC)cc(C(=O)NCCCN2CCOCC2)c1	none
Cc1cc2nc(-c3ccc(SCC(=O)NC(C)C)nc3)[nH]c2cc1C	AHR activator 78
CC1CCCCN1C(=O)/C(=C\c1ccccc1)c1ccccc1 (stereo not drawn)	none
Cc1ccn(CCC(=O)N2CCCC(CCC(=O)N3CCN(c4ccccn4)CC3)C2)n1 (stereo not drawn)	none
O=C(NC(=S)Nc1cccc([N+](=O)[O-])c1)c1ccccc1	none
C=CCOC(=O)Nc1c(C(=O)OC)[nH]c2ccccc12	AHR activator 57
Clc1nccnc1N/N=C/c1ccc(Br)cc1	AHR activator 63
CSc1cccc(NC(=S)N(CCC(C)C)C(C)c2ccncc2)c1 (stereo not drawn)	none
CCOCCCNC(=O)c1c[nH]c2ccc(OCC)cc2c1=O	AHR activator 51
CC(OC(=O)Cc1c[nH]c2ccccc12)C(=O)Nc1ccc(S(N)(=O)=O)cc1 (stereo not drawn)	none
c1ccc(-c2nnc(-c3ccccc3)o2)cc1	AHR activator 59
Cc1noc(C)c1C(=O)NCCc1c(C)[nH]c2ccccc12	none
Nc1c(-c2ccc(Cl)cc2)cnc2c(-c3ccc(F)cc3)cnn12	none
O=[N+]([O-])c1cccc(-c2nc(-c3cccs3)c(-c3cccs3)[nH]2)c1	AHR activator 63
Cc1ccc(S(=O)(=O)N2CCCCC2)cc1NC(=O)c1ccc(Cl)nc1	AHR activator 75
O=C(Nc1nc2ccccc2s1)Nc1ccc(F)cc1F	AHR activator 71
Cc1cc(C)cc(N2C(=O)CC(Sc3ncn[nH]3)C2=O)c1 (stereo not drawn)	A3G deaminase 41
COc1ccc(C(=O)Nc2nnc(-c3cccs3)s2)cc1	AHR activator 67
C=CCn1c(C)c(C(C)=O)c(N2CCN(C(c3ccccc3)c3ccccc3)CC2)nc1=S	none
Cc1ccc(CNC(=O)C2CCCN(S(=O)(=O)c3cccnc3)C2)cc1 (stereo not drawn)	none
CCOc1ccc(N(CC(=O)NC(C)(C)C)C(=O)CCC(=O)Nc2nccs2)cc1	none
COc1cccc(Nc2nc(-c3ccccc3O)nc3ccccc23)c1	none
O=C(NNC(=O)c1sccc1-n1cccc1)Nc1ccc(F)cc1	AHR activator 62
COc1ccccc1N1CCN(CCCN=C2CC(=O)N(C)C(=O)N2C)CC1	none
CCN(CC(=O)NCc1cccs1)C(=O)c1ccc(OC)c(OC)c1	none
Cc1ccc(C(=O)NCC(=O)NCCCc2ccccc2)cc1	none
COc1cc(/C=C2/NC(=O)NC2=O)cc(Br)c1OCc1ccccc1	AHR activator 59
O=C(O)CCN1CCN(S(=O)(=O)c2ccc3ccccc3c2)CC1	none
COc1ccc(C(=O)NC(=S)NCc2cccnc2)cc1Br	AHR activator 51
CCCCC(=O)Nc1cc(OCC)c(NC(=S)NC)cc1OCC	AHR activator 71
S=c1[nH]c(-c2ccccc2)cn1/N=C/c1cccs1	AHR activator 66.6
Cc1cccn2cc(-c3c[nH]c4ccccc34)nc12	AHR activator 58.7
CCC(CC)c1nnc(NC(=O)C2=NNC(=O)CC2)s1	none
O=c1c2ccccc2nnn1-c1ccc(Br)cc1	AHR activator 117
Cc1ccc2[nH]c(=O)c(-c3noc(C(C)C)n3)cc2c1	AHR activator 55
CCCCC(=O)Nc1cccc(-c2cn3ccsc3n2)c1	none
O=C(Nc1ccc2c(c1)OCO2)c1ccc(S(=O)(=O)N2CCCC2)cc1	none
O=C(c1cc(C2CC2)on1)N1CCCC(N2CCN(c3ccc(F)cc3)CC2)C1 (stereo not drawn)	none
CC1(C)Oc2ccc3ccc(=O)oc3c2/C(=C/N)C1=O	none
CCn1ncc(Br)c1C(=O)Nc1sc2c(c1C(N)=O)CCC2	AHR activator 49
O=c1c(-c2ccco2)[n+]([O-])c2ccccc2n1OCc1ccccc1	AHR activator 61
NNC(=O)c1cc(C2CC2)nc2ccc(Br)cc12	none (no result: AHR activator)
Cc1[nH]c2ccccc2c1/C=N/NC(=S)NC(C)C	none
COc1ccc(OC)c(/C=N/NC(=O)Cc2nc3ccccc3[nH]2)c1	AHR activator 57
COc1ccc(-c2[nH]c(-c3ccc(Cl)cc3)nc2SCC(=O)Nc2nccs2)cc1	AHR activator 62
COc1cc(OC)c(OC)cc1/C=C1\CCC(C2CCCC2)C1=O (stereo not drawn)	AHR activator 55
O=C(Nc1ccc(Cl)cc1)c1cc2c(cc1O)[nH]c1ccccc12	none
Cc1ccc(C)c(SCC(=O)c2ccc[nH]2)c1	none
c1ccc2sc(Sc3ncnc4sccc34)nc2c1	AHR activator 49
O=C(Nc1ccncc1NC(=O)c1cccc([N+](=O)[O-])c1)c1cccc([N+](=O)[O-])c1	none
N#Cc1nc(-c2ccco2)oc1NCCCn1ccnc1	AHR activator 70
CCc1nc(SCC(=O)Nc2ccccc2Cl)n[nH]1	none
O=C(Nc1cc(SCCO)cc([N+](=O)[O-])c1)c1ccc(Br)o1	AHR activator 52
CN1C(=O)C(=C2CCCCCC2)SC1=S	none
Cn1c(/C(C#N)=C(\O)c2ccc(Cl)s2)nc2ccccc21	AHR activator 65
CC(C)CSc1nnc2c3ccccc3n(C)c2n1	AHR activator 57
NC(=O)c1oc2ccccc2c1NC(=O)c1ccccc1	AHR activator 69
Clc1cc(Cl)cc(Nc2ncnc(-n3cccc3)n2)c1	AHR activator 54
CC(=O)Nc1ccc(NC(=O)C(C)Sc2nc3ccccc3c(=O)n2CC2CCCO2)cc1 (stereo not drawn)	none
CC1=Nc2ccccc2/C1=C/c1sc(=N)n(-c2nccs2)c1O	AHR activator 73
Cc1c(C(=O)NC(C)c2ccc(-n3ccnc3)cc2)cccc1[N+](=O)[O-] (stereo not drawn)	AHR activator 61
C#Cc1cccc(NC(=O)c2ccc3c(c2)C(=O)N(Cc2cccnc2)C3=O)c1	AHR activator 57
Cc1cccc(N=C2NC(=O)/C(=C/c3cccnc3)S2)c1C	AHR activator 47
CCCN(C(=O)Cc1c(C(=O)O)n(C)c2ccccc12)c1cccc(C)c1	none
O=C(Nc1nc2c(s1)CCCC2)c1cc(-c2ccc3c(c2)OCO3)nc2ccccc12	AHR activator 57
O=C(c1ccc(Br)o1)N1CCN(c2ncccn2)CC1	AHR activator 58.7
COc1ccc(NS(=O)(=O)c2ccc3oc(SC4CCOC4=O)nc3c2)cc1 (stereo not drawn)	NTR1 ag 68
COc1ccc(CCNC(=O)CC(Cc2ccc(C)cc2)C(=O)O)cc1OC (stereo not drawn)	none
Oc1ccccc1-c1n[nH]c(=S)n1Cc1ccco1	A3G deaminase 41
